Reference: the supplement of paper PMC6555819

Key:
Assay in all cases: PBM binding z-score (relative to random genomic background probes); higher = stronger binding; sequences stand for … in GC…GCGATTGACAGCGTAGAATGAAGG
[1] = tested on: RARb homodimer (NR concentration 270 nM)
In short: (§1)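 For binding z-scores, the reference was random background probes on custom Agilent 4×180K protein-binding microarrays. These arrays were incubated 1 h with ligand-free nuclear receptor dimers in PBS pH 7.4, 2% milk, 0.02% Triton X-100, 1 mM DTT, 0.2 mg/mL BSA and 0.4 mg/ml salmon testes DNA. Fluorescence was scanned after antibody detection of each partner (one per run) and regression-normalized.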

[2] = tested on: RARg:RXRa (NR concentration 270 nM, RXRa partner concentration 90 nM)
In short: as §1

[3] = tested on: RARg homodimer (NR concentration 270 nM)
In short: as §1

[4] = tested on: RXRa DBDmut IVT, anti-RXR (DBD mutation: RXRa K156A/R161A, NR concentration 90 nM)
In short: as §1

[5] = tested on: RXRa homodimer (NR concentration 180 nM)
In short: as §1

[6] = tested on: THRa:RXRa (NR concentration 90 nM, RXRa partner concentration 90 nM)
In short: as §1

[7] = tested on: THRa homodimer (NR concentration 90 nM)
In short: as §1

[8] = tested on: VDR homodimer (NR concentration 270 nM)
In short: as §1

Row | Sequence | PBM binding z-score [1] | PBM binding z-score [2] | PBM binding z-score [3] | PBM binding z-score [4] | PBM binding z-score [5] | PBM binding z-score [6] | PBM binding z-score [7] | PBM binding z-score [8]
1 | TCTTGTAGATCAACAGGAGGTTAAGTAAGATCGA | 0.766 | 1.15 | 0.284 | 0.388 | 1.02 | 1.78 | -0.391 | -0.26
2 | TGAATGAGGATAAAGATCAGGGAACGTGGCGTCG | -0.895 | 0.0209 | 0.399 | -0.871 | -0.0726 | 1.33 | 0.0902 | -0.316
3 | AATACAGGGTCACTAGGCCAGAGCAGGTACGAAT | 3.36 | 5.15 | 5.08 | 2.67 | 5.66 | 3.31 | 1.07 | 2.39
4 | CCTTACCGGTCACGAGGTTATAGCACGACGAGCG | 3.08 | 4.01 | 3.68 | 0.188 | 2.62 | 2.37 | 1.43 | 1.34
5 | CGTCAAAGTTCAGGGTAACGTAACAGAAAGCAGC | 3.13 | 4.04 | 4.74 | 3.74 | 2.91 | 2.14 | 0.495 | 2.51
6 | ACTTGCGGGTCAACGAGGTTATAGCACGCGTATA | 3.37 | 5.21 | 4.88 | 2.41 | 5.33 | 3.81 | 1.31 | 3.69
7 | TCTAGTTGGTAAAAGGTCACACACTCGAAATGCG | 5.28 | 6.21 | 5.8 | 2.17 | 6.64 | 4.08 | 2.3 | 2.75
8 | GCTATTAGTTGAAAGGGCACCCGAATGATTCTCG | 1.78 | 1.18 | 1.03 | 1.06 | 1.43 | 0.64 | 0.229 | 0.843
9 | GCAGACAGGTGAAACGCAGGTAACTGAGGGTGGC | 0.0628 | 0.86 | 0.142 | -0.51 | 0.568 | 1.06 | -0.377 | -0.727
10 | AATACAGGGTCACTAAGCCAGAGTAGGTACGAAT | 3.03 | 5.07 | 4.83 | 2.77 | 5.39 | 3.33 | 1.13 | 2.35
11 | AGAACCAGGGCAATGAGTTGATAGCACGGGTGGC | 0.48 | 0.321 | 0.673 | 0.0529 | 0.352 | 0.225 | -0.251 | 0.986
12 | AGTCCAAGTTCAGGACGAGGTAACGTAAAGCACG | 1.71 | 2.68 | 2.35 | 3.51 | 1.3 | 3.44 | 1.65 | 2.91
13 | ACTATTAGTTGAGACGAGGGCAACGGATAGGTTG | 0.993 | 0.638 | 0.908 | 0.374 | 0.585 | 2.53 | 0.137 | 0.875
14 | ATATGTATGTTACATCCGGGTCATTCAGGCTATG | 2.37 | 1.63 | 1.26 | 0.811 | 2.21 | 3.04 | 2.62 | 1.99
15 | CTACAAAGGTGAACAAGGTCGTTGATTACTATTC | 3.33 | 3.64 | 3.01 | 1.76 | 3.64 | 3.69 | 1.37 | 2.51
16 | CGAGCTAGGTCAGAACAGGACAGTGAAGGATGAT | 2.11 | 2.12 | 3.53 | 0.0691 | 1.07 | 3.47 | -0.106 | -0.325
17 | CCTAGTTGGTCAGGAGGTGACACACCGGATATGA | 1.48 | 1.12 | 1.22 | -0.691 | 0.768 | 1.18 | 0.64 | 0.232
18 | TCGAGCAGGTTAGGGGCATTCAGAATGGCGTCGA | 0.54 | 0.286 | 0.148 | -0.111 | 0.719 | 0.723 | -0.36 | 0.474
19 | TGTACAGGGTCAAAGGCCAGAGTACGAATGTCGA | 3.31 | 5.52 | 4.74 | 2.86 | 6.85 | 3.43 | 0.326 | 2.65
20 | GCTGCTAGGTCAACTGGTGGTCAGCTAAAGCTCG | 3.61 | 5.52 | 5.36 | 1.53 | 2.88 | 3.02 | 0.794 | 0.0223
21 | AGTCACAGTTCACTAGGTAACGTAAGATTCAGCT | 1.19 | 2.17 | 2.07 | 2.64 | 1.74 | 1.34 | 0.333 | 1.8
22 | CCGATTAGTTGACCATAAGGGCAACCGAAGCTCG | 2.01 | 0.824 | 0.774 | 0.777 | 0.56 | 1.7 | 0.965 | 0.334
23 | GCTGCTAGGTCAGCTTGGTCAGCTAACGGGTACG | 2.8 | 2.8 | 3.88 | 0.514 | 1.1 | 1.73 | 0.547 | -0.161
24 | TCTGCTAGGTCAACGATGGTCCGCTAATCTGCTA | 2.94 | 3.75 | 4.7 | 1.2 | 2.3 | 2.56 | 0.713 | -0.413
25 | ACTTACGGGTCAACGAGGTTATAGCCCGCGTATA | 3.68 | 5.54 | 4.99 | 2.37 | 6.11 | 3.97 | 1.14 | 3.48
26 | TCATATAGGTAAAAGGTGCAAGTCGGTGTGGTAA | 0.775 | 0.469 | 0.207 | 1.9 | 1.27 | 0.295 | -0.18 | 0.772
27 | CCGACTGGGGCATAACGTTACCATAAGCCAGCCC | -0.131 | -0.0174 | 0.122 | -0.083 | -0.0796 | -0.497 | -0.431 | -0.0002
28 | AACTCTAGGTAACAAGTTCAGTGAAAGAGAGGAC | 1.66 | 1.03 | 1.2 | 1.13 | 0.731 | 1.4 | 0.448 | 2.39
29 | CGTCAAAGTTCAACTACGGTAACGTAAAGCACGC | 4.21 | 5.89 | 6.48 | 4.64 | 5.18 | 4.23 | -0.22 | 3.69
